# Measured values from PubChem BioAssay (NCATS).
# Results filed as inconclusive are left out. A number with no mark means an inactive call. Activity calls are given as the source filed them. Calls come from the whole dose curve; as a rule, active = well fitted cell-killing curve with a large enough effect; inconclusive = small, poorly fitted or top-dose-only effect; inactive = flat fitted curve, though single readings scatter.
# Test: Cell Viability - LYMP2-019 (AID 973);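 for activity change, negative = cytotoxicity: 0% = DMSO alone and full effect = 92 µM tetraoctylammonium bromide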
# Details: LYMP2-019 lymphoblastoid cell line viability; series mostly up to 92.2 µM; activity change, negative = cytotoxicity: at the top concentration
# Summary of the method: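 qHTS, 1536-well; 2500 cells/well; 5 hr pre-incubation, 24 hr compound exposure, 37 C; CellTiter-Glo added, 30 min RT; luminescence read; AC50 via standard Hill equation.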
# Note: nearly all actives have a fitted effect of over 55% in size.
# Potency is the fitted concentration of half-maximal effect.
Structure (SMILES),"activity change, negative = cytotoxicity [%]",Potency
O=C(O)C(Br)Br,-16.8,–
Cc1ccc(OP(=O)(Oc2ccc(C)cc2)Oc2ccc(C)cc2)cc1,-25.8,–
Oc1c(Cl)c(Cl)cc(Cl)c1Cl,-13.5,–
Nc1ccc(Cc2ccc(N)c(Cl)c2)cc1Cl,-8.33,–
Brc1ccc(Oc2ccc(Br)cc2Br)c(Br)c1,-0.624,–
O=[N+]([O-])c1c(Cl)c(Cl)c(Cl)c(Cl)c1Cl,-9.96,–
CN1CSC(=S)N(C)C1,–,31.6 µM (active)
ClCC(Cl)Cl,-6,–
CC(C)Br,4.62,–
O=[N+]([O-])c1ccc(O)c([N+](=O)[O-])c1,-14.5,–
CC(C)[N+](=O)[O-],-9.92,–
CCCC[N+](=O)[O-],-12.5,–
Cc1cc(-c2cc(C)c(N)c(C)c2)cc(C)c1N,-3.86,–
Nc1cc(Cl)ccc1O,-14.2,–
CCN(N=O)C(N)=O,2.82,–
N#CC(Cl)(Cl)Cl,-12.6,–
CCCCC(CC)COC(=O)c1ccc(C(=O)OCC(CC)CCCC)c(C(=O)OCC(CC)CCCC)c1 (stereo not given),-19.7,–
O=C(O)C(Br)CBr (stereo not given),-16.5,–
Nc1c(Br)cc([N+](=O)[O-])cc1[N+](=O)[O-],-29,–

Structure (SMILES),"activity change, negative = cytotoxicity [%]",Potency
O=[N+]([O-])c1ccccc1CCl,–,63.1 µM (active)
Cc1cc(C)cc(OP(=O)(Oc2cc(C)cc(C)c2)Oc2cc(C)cc(C)c2)c1,-11.3,–
O=C(O)C(Cl)Br (stereo not given),-14.1,–
COP(=S)(OC)SCn1nnc2ccccc2c1=O,-6.29,–
Nc1ccc([N+](=O)[O-])cc1N,-17.9,–
O=C(O)c1cccc(Cl)c1,-4.89,–
Cc1cc(N=Nc2ccccc2C)ccc1N,-25.8,–
OCCCCO,4.16,–
O=[N+]([O-])c1cc(Cl)c(Cl)c(Cl)c1,-12.5,–
CC(C)(COCC1CO1)COCC1CO1 (stereo not given),-11.6,–
Cc1ccc2c(c1N)C(=O)c1ccccc1C2=O,-23.2,–
COc1ccccc1N,-10.3,–
CC(C)(C)OOC(=O)c1ccccc1,-8.36,–
c1ccc(N=NNc2ccccc2)cc1,-12.1,–
COC(C)(C)C,-6.86,–
C(CCOCC1CO1)COCC1CO1 (stereo not given),-19.4,–
CN(C)c1ccc(N)cc1,–,50.1 µM (active)
O=[N+]([O-])/C=C/c1ccccc1,–,39.8 µM (active)

# Test: Cell Viability - LYMP2-021 (AID 974);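 note: compound exposure lasts 24 hours at 37 °C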; for activity change, negative = cytotoxicity: % is set by controls: 0 for no effect and ±100 for the full control effect
# Details: LYMP2-021 lymphoblastoid cells viability; series mostly up to 92.2 µM; activity change, negative = cytotoxicity: at the top concentration
# Summary of the method: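 ATP luminescence (CellTiter-Glo, 30 min RT) after 24 h compound exposure at 37 C; 2500 human lymphoblastoid cells/well, 5 h settle beforehand. Cytotoxicity = concentration-dependent ATP drop, AC50 by Hill fit.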
Structure (SMILES),"activity change, negative = cytotoxicity [%]",Potency
Cc1ccc(OP(=O)(Oc2ccc(C)cc2)Oc2ccc(C)cc2)cc1,-0.721,–
Oc1c(Cl)c(Cl)cc(Cl)c1Cl,1.04,–
Brc1ccc(Oc2ccc(Br)cc2Br)c(Br)c1,-3.86,–
O=[N+]([O-])c1c(Cl)c(Cl)c(Cl)c(Cl)c1Cl,-0.139,–
CN1CSC(=S)N(C)C1,–,39.8 µM (active)
ClCC(Cl)Cl,-2.66,–
CC(C)Br,-0.437,–
O=[N+]([O-])c1ccc(O)c([N+](=O)[O-])c1,9,–
CC(C)[N+](=O)[O-],1.9,–
CCCC[N+](=O)[O-],-14.1,–
Cc1cc(-c2cc(C)c(N)c(C)c2)cc(C)c1N,-6.39,–
Nc1cc(Cl)ccc1O,-17.7,–
N#CC(Cl)(Cl)Cl,-5.36,–
CCCCC(CC)COC(=O)c1ccc(C(=O)OCC(CC)CCCC)c(C(=O)OCC(CC)CCCC)c1 (stereo not given),-12.6,–
Nc1c(Br)cc([N+](=O)[O-])cc1[N+](=O)[O-],-15.8,–
O=C(O)C(Cl)Br (stereo not given),-3.64,–

Structure (SMILES),"activity change, negative = cytotoxicity [%]",Potency
COP(=S)(OC)SCn1nnc2ccccc2c1=O,-3.06,–
Nc1ccc([N+](=O)[O-])cc1N,-20.8,–
O=C(O)c1cccc(Cl)c1,0.039,–
Cc1cc(N=Nc2ccccc2C)ccc1N,-15.1,–
OCCCCO,1.33,–
O=[N+]([O-])c1cc(Cl)c(Cl)c(Cl)c1,-6.35,–
CC(C)(COCC1CO1)COCC1CO1 (stereo not given),-12.6,–
Cc1ccc2c(c1N)C(=O)c1ccccc1C2=O,-21.2,–
COc1ccccc1N,-0.255,–
CC(C)(C)OOC(=O)c1ccccc1,-0.519,–
c1ccc(N=NNc2ccccc2)cc1,-17,–
COC(C)(C)C,-8.28,–
C(CCOCC1CO1)COCC1CO1 (stereo not given),-13.5,–
CN(C)c1ccc(N)cc1,–,63.1 µM (active)
O=[N+]([O-])/C=C/c1ccccc1,–,39.8 µM (active)

# Test: Cell Viability - LYMP2-023 (AID 975);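 note: cells exposed to compound for 24 hours at 37 °C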;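 for activity change, negative = cytotoxicity: cellular ATP measured by luciferase luminescence as viability proxy; plate controls were DMSO only for no effect and 92 µM tetraoctylammonium bromide control for full effect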
# Details: LYMP2-023 lymphoblastoid cell viability; series mostly up to 92.2 µM; activity change, negative = cytotoxicity: at the top concentration
# Summary of the method: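 CellTiter-Glo luminescence after 30 min at room temperature; decrease in intracellular ATP reflects toxicity. Cells: human lymphoblastoid line, 2500/well, 24 hr compound exposure at 37 C. AC50 fitted to standard Hill equation from concentration-response.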
Structure (SMILES),"activity change, negative = cytotoxicity [%]",Potency
O=C(O)C(Br)Br,-14.7,–
Oc1c(Cl)c(Cl)cc(Cl)c1Cl,-5.39,–
Nc1ccc(Cc2ccc(N)c(Cl)c2)cc1Cl,-2.15,–
CN(C)c1ccc(N(C)C)cc1,-24.2,–
Brc1ccc(Oc2ccc(Br)cc2Br)c(Br)c1,-4.44,–
O=[N+]([O-])c1c(Cl)c(Cl)c(Cl)c(Cl)c1Cl,-13.6,–
CN1CSC(=S)N(C)C1,–,39.8 µM (active)
ClCC(Cl)Cl,-0.936,–
C=CC(=O)OCCO,-27.7,–
O=[N+]([O-])c1ccc(O)c([N+](=O)[O-])c1,1.38,–
CC(C)[N+](=O)[O-],1.59,–
CCCC[N+](=O)[O-],0.469,–
Cc1cc(-c2cc(C)c(N)c(C)c2)cc(C)c1N,1.33,–
Nc1cc(Cl)ccc1O,-7.41,–
CCN(N=O)C(N)=O,-3.07,–
N#CC(Cl)(Cl)Cl,-0.771,–

Structure (SMILES),"activity change, negative = cytotoxicity [%]",Potency
CCCCC(CC)COC(=O)c1ccc(C(=O)OCC(CC)CCCC)c(C(=O)OCC(CC)CCCC)c1 (stereo not given),-7.32,–
O=C(O)C(Br)CBr (stereo not given),-10.3,–
Nc1c(Br)cc([N+](=O)[O-])cc1[N+](=O)[O-],-14,–
O=[N+]([O-])c1ccccc1CCl,-36.7,–
Cc1cc(C)cc(OP(=O)(Oc2cc(C)cc(C)c2)Oc2cc(C)cc(C)c2)c1,-4.54,–
O=C(O)C(Cl)Br (stereo not given),-3.3,–
COP(=S)(OC)SCn1nnc2ccccc2c1=O,0.64,–
Nc1ccc([N+](=O)[O-])cc1N,-9.93,–
Cc1cc(N=Nc2ccccc2C)ccc1N,-10.6,–
OCCCCO,-4.35,–
O=[N+]([O-])c1cc(Cl)c(Cl)c(Cl)c1,-2.92,–
Cc1ccc2c(c1N)C(=O)c1ccccc1C2=O,-3.15,–
CC(C)(C)OOC(=O)c1ccccc1,-0.714,–
c1ccc(N=NNc2ccccc2)cc1,1.42,–
COC(C)(C)C,-1.8,–
O=[N+]([O-])/C=C/c1ccccc1,–,50.1 µM (active)
